# Results: PubChem BioAssay
# Results filed as inconclusive are left out. The source made the active and inactive calls. Unless noted, cut-off not given; nearly all actives show AC50 up to about 26 µM.
# How the values were obtained:
# [1] = viability loss in pontine glioma line – cell-based, SU-DIPG-XVII, MIPE5.0, CellTiter-Glo, qHTS, dose response (AID 1347060); conditions: CellTiter-Glo ATP luminescence;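 on AC50: cells exposed to compound for 48 hours before viability readout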
# [2] = viability loss in pontine glioma line – cell-based, SU-DIPG-XIII, MIPE5.0, CellTiter-Glo, qHTS, dose response (AID 1347064; cut-off not given, nearly all actives have AC50 up to about 23 µM;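 on AC50: cells exposed to compound for 48 hours before the viability read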); conditions: CellTiter-Glo ATP luminescence
# [3] = JHH-DIPG-1 glioma cell viability, MIPE5.0 library, CellTiter-Glo luminescence, qHTS (AID 1347067); conditions: JHH-DIPG-1 glioma viability, CellTiter-Glo ATP luminescence;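 further: cells exposed to compound for 48 hours before readout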
# [4] = growth inhibition of DIPG cells – cell-based, MIPE5.0 library, qHTS (AID 1347068; cut-off not given, nearly all actives have IC50 up to about 30 µM); conditions: SU-DIPG-XXV viability
# [5] = viability loss with induced miR-34 in A549 – imaging, A549 dox-inducible miR-34, nuclei and caspase counts, primary screen (AID 1347080;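 active means compounds whose cell count with miR-34 switched on is under 0.7 times the count with it off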); conditions: A549 miR-34 inducible, Hoechst nuclei count, 48 h
# [6] = viability loss in pontine glioma line – cell-based, SU-DIPG-XXV, MIPE5.0, CellTiter-Glo, qHTS, dose response (AID 1347065); conditions: CellTiter-Glo ATP luminescence;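 further: cells exposed to compound for 48 hours before ATP readout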
# [7] = MELAS cybrid and Rieske KO viability enhancers – cell-based, MELAS cybrids, Rieske KO mouse fibroblasts, CellTiter-Glo, primary screen (AID 1508586;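 active means mean z-score across replicates of 1.96 or higher in either the MELAS or the Rieske mutant cell line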;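 further: z relative to plate mean and SD of compound and empty wells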); conditions: low glucose
# [8] = stronger effect = lower value, cell number ratio, induced over uninduced
# [9] = measured here: relative caspase fold change +Dox/-Dox
# [10] = measured here: total cells with miR-34 induction, stronger effect = lower value
# [11] = measured here: total cells without miR-34 induction
smiles,measurement,setting,value
C[C@H]1CN(C2COC2)CCN1c1ccc(Nc2cc(-c3ccnc(N4CCn5c(cc6c5CC(C)(C)C6)C4=O)c3CO)cn(C)c2=O)nc1,outcome,[1],inactive
same,outcome,[2],inactive
same,outcome,[3],inactive
same,outcome,[4],inactive
CN(C)c1cccc(-c2c3c(=O)n(-c4ccccc4Cl)[nH]c3cc(=O)n2C)c1,outcome,[1],inactive
same,outcome,[2],inactive
same,outcome,[3],inactive
same,outcome,[4],inactive
COc1cc(-c2cc(-c3ccc(N4CCNCC4)cc3)cnc2C)cc(OC)c1OC,outcome,[1],inactive
same,outcome,[2],inactive
same,outcome,[4],inactive
COc1cc(C)[nH]c(=O)c1CN1CCc2c(Cl)cc([C@H](OC)C3COC3)c(Cl)c2C1=O,outcome,[1],inactive
same,outcome,[2],inactive
same,outcome,[3],inactive
same,outcome,[4],inactive
N[C@@H]1CN(c2c(F)cc3c(=O)c(C(=O)O)cn([C@@H]4C[C@@H]4F)c3c2Cl)CC12CC2,outcome,[1],inactive
same,outcome,[2],inactive
same,outcome,[3],inactive
same,outcome,[4],inactive
CNC(=O)[C@H](Cc1c[nH]c2ccccc12)NC(=O)[C@@H](CC(=O)NO)CC(C)C,outcome,[1],inactive
same,outcome,[2],inactive
same,outcome,[3],inactive
same,outcome,[4],inactive
same,fold change,[5]; [8],1.03 (inactive)
same,fold change,[5]; [9],0.925
same,cell count,[5]; [10],4790
same,cell count,[5]; [11],4630
Cc1cccc(Nc2nc(N[C@@H]3CCCC[C@@H]3N)ncc2C(N)=O)c1,AC50,[1],18.6 µM (active)
same,AC50,[6],18.6 µM (active)
CCN(CC)C(=O)Cc1csc(NS(=O)(=O)c2cccc(Cl)c2C)n1,outcome,[1],inactive
same,outcome,[6],inactive
Cc1nn(C)c(COc2ccc(N3CCN(S(=O)(=O)N(C)C)CC3)cc2)c1-c1cccc2c(CCCOc3cccc4ccccc34)c(C(=O)O)n(CCN3CCOCC3)c12,AC50,[1],14.8 µM (active)
same,AC50,[2],18.6 µM (active)
same,AC50,[3],18.6 µM (active)
same,outcome,[4],inactive
Cc1c(F)cc(C(=O)NC2CC2)cc1-c1ccc(C(=O)NCC(C)(C)C)cn1,outcome,[1],inactive
same,outcome,[2],inactive
same,outcome,[3],inactive
same,outcome,[4],inactive
same,fold change,[5]; [8],0.832 (inactive)
same,fold change,[5]; [9],0.447
same,cell count,[5]; [10],7400
same,cell count,[5]; [11],8890
same,z-score,"[7]; MELAS cybrid survival, CellTiter-Glo 48 h, stronger effect = higher value",-0.46 (inactive)
same,z-score,"[7]; Rieske KO mouse fibroblast survival, CellTiter-Glo 72 h",0.488
